From PubChem BioAssay
12-LOX inh = Primary qHTS assay for inhibitors of human arachidonate 12S-lipoxygenase (ALOX12): Round 2; Potency, µM (series often up to 108 µM), actives largely listed as inhibitors; Polyunsaturated fatty acid lipoxygenase ALOX12 (Homo sapiens), P18054; 580,000 compounds, 1.1% hits; purified 12hLO, xylenol orange hydroperoxide absorbance
Target sequence (P18054 whole entry, looked up): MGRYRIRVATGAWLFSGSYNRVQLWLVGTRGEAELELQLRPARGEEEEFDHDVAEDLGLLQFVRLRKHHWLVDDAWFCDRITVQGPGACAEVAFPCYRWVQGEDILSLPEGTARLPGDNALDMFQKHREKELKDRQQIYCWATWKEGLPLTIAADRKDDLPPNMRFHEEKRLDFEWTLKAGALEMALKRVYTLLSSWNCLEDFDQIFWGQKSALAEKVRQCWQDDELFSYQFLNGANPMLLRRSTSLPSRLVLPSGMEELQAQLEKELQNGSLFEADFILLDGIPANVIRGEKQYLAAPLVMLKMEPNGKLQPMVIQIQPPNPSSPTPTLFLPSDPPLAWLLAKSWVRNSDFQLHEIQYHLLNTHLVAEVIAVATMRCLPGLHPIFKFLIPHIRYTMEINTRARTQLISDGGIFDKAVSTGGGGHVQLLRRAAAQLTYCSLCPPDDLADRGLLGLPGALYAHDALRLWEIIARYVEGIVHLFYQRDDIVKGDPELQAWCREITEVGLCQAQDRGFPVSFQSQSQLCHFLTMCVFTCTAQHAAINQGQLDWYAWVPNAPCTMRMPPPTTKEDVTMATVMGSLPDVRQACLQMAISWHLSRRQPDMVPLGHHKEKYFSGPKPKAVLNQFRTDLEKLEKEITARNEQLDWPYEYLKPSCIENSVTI
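Purified human 12hLO (150 nM final) in 25 mM Hepes, 0.01% Triton X-100, pH 7.0 was preincubated 15 min at room temperature with compound. Then 40 uM arachidonic acid was added, 30 min. Hydroperoxide was read by Fe-XO absorbance ratio 573/405 nm.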
IL-1B inflam inh = qHTS for Inhibitors of Inflammasome Signaling: IL-1-beta AlphaLISA Primary Screen. 360,000 compounds, 4.7% hits. activity change, % at 57.5 µM. AID 743279, 2014. THP-1 LPS/ATP IL-1B secretion, AlphaLISA, 16 h; stronger effect = lower value; in the data active means activity change below about -50%; inconclusive means mostly about -30% to -49%
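THP-1 cells pretreated 1 hr with compounds (up to 57.5 uM final), then stimulated with LPS (250 ng/mL final) plus ATP (1.25 mM final); secreted IL-1B measured by AlphaLISA after 16 hr, decreased signal indicating inhibition.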
HT1080 IDH1KD tx = qHTS for induction of synthetic lethality in tumor cells producing 2HG: qHTS for the HT-1080-IDH1KD cell line | Potency, µM (titrated, usually from 46.1 µM), usual class: cytotoxic | 360,000 compounds, 2% hits | AID 686971, 2013 | HT-1080 IDH1 knockdown viability, ATP luminescence, 48 h
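Luminescent ATP read-out (CellTiter-Glo, 10 min at room temperature) after 48 h compound exposure at 37 °C gave viability of IDH1-knockdown HT-1080 cells. Activity was normalised to DMSO and cell-free wells, then fitted as concentration-response curves.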
TDP1 cell noCPT = qHTS for Inhibitors of human tyrosyl-DNA phosphodiesterase 1 (TDP1): qHTS in cells in absence of CPT | Potency, µM (titrated, usually from 46.2 µM), hits mostly inhibitors | 420,000 compounds, 15% hits | DT40 Tdp1-/- hTDP1 cells, no CPT, ATP luminescence, 48 h; further: nearly all actives have a fitted effect of over 55% in size
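Growth kinetics read by CellTiter-Glo luminescence after ≥48 hr at 37 °C. Cells: DT40 Tdp1-/- stably carrying human TDP1, 400 per well, compound exposure in the absence of CPT (DMSO vehicle).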
HT1080-NT tox = qHTS for induction of synthetic lethality in tumor cells producing 2HG: qHTS for the HT-1080-NT fibrosarcoma cell line | HT-1080-NT fibrosarcoma viability, CellTiter-Glo ATP luminescence, 48 h | Potency, µM (doses to about 46.1 µM), hits mostly cytotoxic | 360,000 compounds, 1.6% hits | AID 686970, 2013;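 further: NT is the 2HG producing partner of a matched IDH1 knockdown line; nearly all actives have a fitted effect of over 55% in size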
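Viability by CellTiter-Glo luminescence after 48 h compound exposure at 37C of HT-1080-NT cells (750/well, RPMI, 5% FBS). % activity scaled between DMSO wells and medium-only wells, then curve-fitted and categorized by curve class.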
DT40 TDP1 CPT = qHTS for Inhibitors of human tyrosyl-DNA phosphodiesterase 1 (TDP1): qHTS in cells in presence of CPT. chicken DT40 Tdp1-/-;hTDP1 cells + 20 nM CPT, ATP luminescence, 48 h. Potency, µM (top dose mostly 46.2 µM), most hits filed as inhibitors. 420,000 compounds, 12% hits. AID 686979, 2013; further: nearly all actives have a fitted effect of over 55% in size
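Chicken DT40 Tdp1-/- cells complemented with human TDP1, 400 cells/well, exposed to compounds plus 20 nM camptothecin for at least 48 h at 37 C; viability read as ATP content by CellTiter-Glo luminescence.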
Each line names hits and unclear results; the compound was inactive in the other large screens. The entries come from a sample that favours hits as a whole. Unless noted, the call rests on the fitted dose curve; in most records, active means well fitted curve in the direction sought with a large enough effect; inconclusive means small, poorly fitted or top-dose-only effect, or another doubt; inactive means no such curve, though single readings can be large; an effect the other way counts as inactive or inconclusive.

Cc1nc(N2CCCC(Cn3ccnc3)C2)c2sccc2n1 (configuration not stated)	none (no result: IL-1B inflam inh, HT1080 IDH1KD tx, TDP1 cell noCPT, HT1080-NT tox, DT40 TDP1 CPT)
CCCOc1ccc(C(=O)NC(=S)NNC(=O)c2c(-c3ccccc3)noc2C)cc1	HT1080 IDH1KD tx inconclusive, TDP1 cell noCPT inconclusive, HT1080-NT tox inconclusive, DT40 TDP1 CPT 23µM
CC(C)(C)NC(=O)CCN(/N=C/c1ccccc1F)C1=NS(=O)(=O)c2ccccc21	TDP1 cell noCPT 21µM, DT40 TDP1 CPT inconclusive
COc1ccc(C(=O)NC(=S)Nc2ccc(CN3CCOCC3)cc2)cc1Br	12-LOX inh inconclusive, TDP1 cell noCPT 10µM, DT40 TDP1 CPT inconclusive
Cc1ccc(N=C2C(=S)N(c3ccc(C)cc3)C(=N)N2/N=C/c2ccc(Cl)cc2)cc1	IL-1B inflam inh inconclusive, TDP1 cell noCPT 26µM, DT40 TDP1 CPT 26µM
Nc1nc(SCC(=O)Nc2ccccc2)nc2nc3c(cc12)CCCC3	IL-1B inflam inh -51.9, HT1080 IDH1KD tx inconclusive, TDP1 cell noCPT 13µM, HT1080-NT tox inconclusive
CC1(C)CC(=O)C2=C(C1)N=C1c3ccccc3C(=O)C1C2c1ccc(Cl)cc1 (configuration not stated)	12-LOX inh inconclusive, IL-1B inflam inh -60, HT1080 IDH1KD tx inconclusive, TDP1 cell noCPT inconclusive, HT1080-NT tox inconclusive, DT40 TDP1 CPT inconclusive
CCOc1cc(N2CCOCC2)c(OCC)cc1NC(=O)c1ccc(OC(C)C)cc1	TDP1 cell noCPT 20.6µM, DT40 TDP1 CPT inconclusive
CCOC(=O)c1cnc(SC)nc1Oc1cccc(NC(=O)c2ccc(Cl)cc2)c1	TDP1 cell noCPT 23µM, DT40 TDP1 CPT inconclusive
COc1ccc(/C=N\NC(=O)COc2ccc(C(C)(C)C)cc2)cc1Cn1nc(C)cc1C	HT1080 IDH1KD tx inconclusive, TDP1 cell noCPT 21µM, HT1080-NT tox inconclusive, DT40 TDP1 CPT inconclusive
COc1ccc(CCN2C(=O)CC(N3CCOCC3)C2=O)cc1OC (configuration not stated)	none
CCn1c(/C=C2/C(=O)N(C)c3ccccc32)nc2ccccc2c1=O	TDP1 cell noCPT 16µM, DT40 TDP1 CPT inconclusive
Cc1cc(/C=N/NC(N)=S)c(C)n1-c1cccc(Cl)c1	12-LOX inh 39.8µM, TDP1 cell noCPT 16.4µM, DT40 TDP1 CPT 13µM
CC(C)(OCc1nn(Cc2ccccc2)c2ccccc12)C(=O)O	none (no result: IL-1B inflam inh, HT1080 IDH1KD tx, TDP1 cell noCPT, HT1080-NT tox, DT40 TDP1 CPT)
O=C(CCCN1C(=O)S/C(=C\c2ccccc2)C1=O)NNC(=O)c1ccccc1O	TDP1 cell noCPT 9.2µM, HT1080-NT tox inconclusive, DT40 TDP1 CPT 12µM
Cn1ncc(Cl)c1C(=O)NCC1CCCO1 (configuration not stated)	HT1080 IDH1KD tx inconclusive
COCc1noc(CCNc2cc(C)nc(-c3ccccc3O)n2)n1	none (no result: IL-1B inflam inh, HT1080 IDH1KD tx, TDP1 cell noCPT, HT1080-NT tox, DT40 TDP1 CPT)
CN(CCC1CCCCN1C)Cc1cccc(C#N)c1 (configuration not stated)	none (no result: IL-1B inflam inh, HT1080 IDH1KD tx, TDP1 cell noCPT, HT1080-NT tox, DT40 TDP1 CPT)
CC(NC(=O)CSc1cccs1)C1CCCO1 (configuration not stated)	none (no result: IL-1B inflam inh, HT1080 IDH1KD tx, TDP1 cell noCPT, HT1080-NT tox, DT40 TDP1 CPT)
CN1CCN(c2ccc(Cl)cc2NC(=O)/C=C/c2ccc(F)cc2)CC1	IL-1B inflam inh -73.4, HT1080 IDH1KD tx 16.4µM, TDP1 cell noCPT 16.4µM, HT1080-NT tox 23.1µM, DT40 TDP1 CPT inconclusive
CCOc1ccc2nc(NC(=O)c3ccc(OCC4CCCO4)cc3)sc2c1 (configuration not stated)	HT1080 IDH1KD tx inconclusive, TDP1 cell noCPT 5.8µM, HT1080-NT tox inconclusive, DT40 TDP1 CPT 4.1µM
COc1ccc(S(=O)(=O)N2CCC(C(=O)NCc3ccncc3)CC2)cc1C	none
